Laboratory results from the supplement of paper PMC7366291.
Counter-ions that a name gives are not always drawn. ± gives the standard deviation or the standard deviation of the averaged measurements.

Assays:
Details in all cases: 25 µM; exposure: 24-48 hpf
[1] = tested on: Danio rerio Tg(wt1b:EGFP) embryo, pronephros; experiment: glomerular separation, fold change vs DMSO control; higher = glomeruli further apart (abnormal)
Summary of the method: (§1)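 Dechorionated Tg(wt1b:EGFP) zebrafish embryos were kept from 24 to 48 hpf at 28.5°C in HEPES-buffered E3 containing 0.003% PTU, 0.5% DMSO and 25 μM compound. The pronephroi were then imaged from the dorsal side in agarose-filled 96-well plates at 470 nm with 10 z-slices, and 16 reference points were placed by hand on maximum projections in Fiji so that a macro could calculate distances and angles. Values lying more than 2 SD from the mean of a feature were discarded. Every feature is given as a fold change against the mean of DMSO-treated embryos from the same day.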

[2] = tested on: Danio rerio Tg(wt1b:EGFP) embryo, pronephros; experiment: glomerular width (mean of left and right), fold change vs DMSO control; higher = wider glomerulus
Summary of the method: as §1

[3] = tested on: Danio rerio Tg(wt1b:EGFP) embryo, pronephros; experiment: fraction of imaged embryos annotated as normal kidney; higher = less nephrotoxic; extreme values may be limits of the assay
Summary of the method: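 The value given is the share of embryos in each treatment scored as having a normal kidney. To obtain it, dechorionated Tg(wt1b:EGFP) zebrafish embryos were treated from 24 to 48 hpf at 28.5°C with 25 μM compound in 0.5% DMSO, in 5 mM HEPES-buffered E3 with 0.003% PTU. Pronephroi were imaged by widefield fluorescence (470 nm, 10 z-slices), and every embryo was annotated by hand from maximum projections.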

[4] = tested on: Danio rerio Tg(wt1b:EGFP) embryo, pronephros; experiment: pronephric angle neck segment to proximal convoluted tubule (mean of left and right), fold change vs DMSO control; higher = larger pronephric angle
Summary of the method: as §1

For NNC(=O)c1ccncc1 [Isoniazid], the glomerular separation [1] was 0.891 ± 0.099, the glomerular width [2] was 1.09 ± 0.032 and the “fraction of imaged embryos annotated as normal kidney” value (“fraction of imaged embryos annotated” below) [3] was 1. For the same compound, the “pronephric angle neck segment” value [4] was 0.978 ± 0.02.

In the case of CC(=O)NCCCS(=O)(=O)O [Acamprosate calcium], the glomerular separation [1] is reported as 1.02 ± 0.41, the glomerular width [2] is reported as 1.02 ± 0.022 and the “fraction of imaged embryos annotated” value [3] is reported as 0.75. The “pronephric angle neck segment” value [4] was 0.991 ± 0.053.

In the case of COc1cc(Cc2cnc(N)nc2N)cc(OC)c1OC [Trimethoprim], the glomerular separation [1] is reported as 1.48 ± 0.76, the glomerular width [2] is reported as 0.986 ± 0.013 and the “fraction of imaged embryos annotated” value [3] is reported as 0.727. For the same compound, the “pronephric angle neck segment” value [4] was 1.05 ± 0.063.

For CN[C@@H]1[C@@H](O)[C@@H](O[C@@H]2[C@@H](O)[C@H](O[C@H]3OC(CN)=CC[C@H]3N)[C@@H](N)C[C@H]2N)OC[C@]1(C)O [Sisomicin sulfate], the glomerular separation [1] was 1.23 ± 0.84, the glomerular width [2] was 1.02 ± 0.043 and the “fraction of imaged embryos annotated” value [3] was 0.833. The “pronephric angle neck segment” value [4] was 1.11 ± 0.029.

In the case of CN(CCOc1ccc(NS(C)(=O)=O)cc1)CCc1ccc(NS(C)(=O)=O)cc1 [Dofetilide], the glomerular separation [1] is reported as 1.35 ± 0.35, the glomerular width [2] is reported as 0.982 ± 0.025 and the “fraction of imaged embryos annotated” value [3] is reported as 0.583. The “pronephric angle neck segment” value [4] was 1.01 ± 0.07.

With C[C@]12C=CC(=O)C=C1CC[C@H]1[C@@H]3C[C@@H](O)[C@](O)(C(=O)CO)[C@@]3(C)C[C@H](O)[C@@]12F [Triamcinolone] the glomerular separation [1] was 1.19 ± 0.58, the glomerular width [2] was 1.23 ± 0.034 and the “fraction of imaged embryos annotated” value [3] was 0.75. The “pronephric angle neck segment” value [4] was 1.119 ± 0.0058.

With COc1c(N2C[C@@H]3CCCN[C@@H]3C2)c(F)cc2c(=O)c(C(=O)O)cn(C3CC3)c12 [Moxifloxacin] the glomerular separation [1] was 0.919 ± 0.39, the glomerular width [2] was 0.971 ± 0.024 and the “fraction of imaged embryos annotated” value [3] was 0.909. For the same compound, the “pronephric angle neck segment” value [4] was 0.998 ± 0.029.
